This passage reports composite z-score and composite Z-score results from PubChem BioAssay.

Where “and” joins values, the source holds several entries; their conditions need not be identical. Identical values can stand only once. Calls of active or inactive are those of the source.

Assay [1] deals with Albumin (Bos taurus) (UniProt P02769). Put plainly: compounds binding labelled BSA control protein – biochemical, small-molecule microarray, Alexa647 label, 635/667 nm fluorescence, artefact control for SMM control protein annotation, profiling panel (AID 1118).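 Also: score merges 667 nm emission intensity and signal-to-noise per printed compound spot.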 The note with it: BSA-A647 binding, fluorescence 635 nm, higher = more signal.
Assay [2] in a line: probe aXIP binding to arrayed compounds – biochemical, NeuroSMM set, 635/667 nm fluorescence, primary screen (AID 1119).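 Also: probe is the protein aXip251-270 applied at 1 µg/mL to compound-printed slides; binding of probe to printed compounds measured as 667 nm fluorescence plus signal to noise.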 Particulars: small-molecule microarray, higher = more signal, called active from +8 up or from −8 down.
Assay [3] in a line: probe aNOTCH3 binding on compound microarray – biochemical, small-molecule microarray, 635/667 nm fluorescence, primary screen (AID 1120).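 Also: probe is a biotin-tagged antibody raised against NOTCH3 rather than NOTCH3 protein; score merges spot fluorescence near 667 nm with spot signal to noise.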 Particulars: higher = more signal.
Assay [4] in a line: probe aNOTCH2 binding on compound microarray – biochemical, small-molecule microarray, 635/667 nm fluorescence, primary screen (AID 1121).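 Also: score merges feature fluorescence read at 667 nm with its signal to noise.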 Particulars: higher = more signal.
Assay [5] concerns the target Carbonic anhydrase 2 (Homo sapiens) (UniProt P00918). Put plainly: compounds binding carbonic anhydrase 2 – biochemical, small-molecule microarray, Alexa647-labelled CAII, profiling panel (AID 1122). The note with it: CAII-A647 binding fluorescence, higher = more signal.
Assay [6] can be described thus: COS7 lysate on small-molecule microarray, probe aHis, 635 nm (AID 1123).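 Also: z-score combines 667nm fluorescence intensity with signal-to-noise per printed compound spot.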 Particulars: COS7 cell lysate, fluorescence, higher = more signal.
The nature of assay [7]: probe aLAP1 signal on lysate-treated microarray – cell lysate, small-molecule microarray, COS7 lysate, primary screen (AID 1124).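 Also: lysate comes from COS7 cells expressing LAP1 and is applied at 0.3 µg/mL; score merges spot fluorescence near 667 nm with signal-to-noise over triplicate slides.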 The note with it: probe aLAP1, fluorescence, higher = more signal.
In assay [8] the test system is Sam68 (KHDRBS1). Put plainly: compounds binding KHDRBS1 protein – biochemical, small-molecule microarray, 635 nm fluorescence, primary screen (AID 1125).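 Also: score merges 667 nm channel intensity with signal to noise over triplicate slides.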 Particulars: higher = more signal.
Assay [9] deals with Chordin-like protein 2 (CHRDL2). Description: compounds binding chordin-like 2 – biochemical, small-molecule microarray, 635 nm fluorescence, primary screen (AID 1126).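 Also: printed compound slides probed with Chrdl2 protein at 4 µg/mL for 1 h at 4 C; score merges 667 nm emission intensity with signal to noise over three replicate slides.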 The note with it: fluorescence 635 nm, higher = more signal.
In assay [10] the target is Concanavalin-A (Canavalia ensiformis) (UniProt P02866). Put plainly: compounds binding concanavalin A lectin – biochemical, small-molecule microarray, Alexa647 label, 635 nm, artefact control for SMM control protein annotation, primary screen (AID 1127).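 Also: z combines 667 nm emission intensity with signal-to-noise across three replicate slides.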 The note with it: ConA-A647 binding fluorescence, higher = more signal.
Chain of Concanavalin-A (Canavalia ensiformis) (P02866 whole entry, looked up): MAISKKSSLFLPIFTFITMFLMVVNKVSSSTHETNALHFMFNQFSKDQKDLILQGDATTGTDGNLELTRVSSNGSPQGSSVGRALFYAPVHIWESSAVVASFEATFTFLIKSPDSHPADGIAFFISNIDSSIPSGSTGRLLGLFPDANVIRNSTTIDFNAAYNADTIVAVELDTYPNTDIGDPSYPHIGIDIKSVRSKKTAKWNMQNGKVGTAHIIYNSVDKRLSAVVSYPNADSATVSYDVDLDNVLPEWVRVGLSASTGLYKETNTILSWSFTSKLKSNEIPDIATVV

Chain of Albumin (Bos taurus) (P02769 whole entry, looked up): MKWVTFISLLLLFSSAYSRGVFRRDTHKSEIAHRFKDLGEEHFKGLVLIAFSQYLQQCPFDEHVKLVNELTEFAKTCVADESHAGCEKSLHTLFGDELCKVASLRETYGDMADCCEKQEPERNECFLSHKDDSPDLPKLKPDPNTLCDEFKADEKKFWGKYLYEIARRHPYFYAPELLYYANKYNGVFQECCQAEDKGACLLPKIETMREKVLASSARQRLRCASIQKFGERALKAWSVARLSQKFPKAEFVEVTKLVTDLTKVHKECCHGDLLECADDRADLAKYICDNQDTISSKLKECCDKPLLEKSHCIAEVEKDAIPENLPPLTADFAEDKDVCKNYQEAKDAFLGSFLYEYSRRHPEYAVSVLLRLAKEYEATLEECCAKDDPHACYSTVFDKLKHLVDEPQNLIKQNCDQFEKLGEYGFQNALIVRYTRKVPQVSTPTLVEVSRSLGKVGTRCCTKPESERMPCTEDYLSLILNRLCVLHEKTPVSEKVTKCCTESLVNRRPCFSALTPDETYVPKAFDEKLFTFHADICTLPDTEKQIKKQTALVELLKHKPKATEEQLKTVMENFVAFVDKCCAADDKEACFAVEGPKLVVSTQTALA

With `Cc1cc2c(nc1C)CCCN2CC(C)ON=C[C@@H](C)[C@H](OCc1ccccc1)C(C)C` (stereo not given in full), the composite z-score was -0.69 in assay [1]; 0.0642 in assay [3]; -0.0596 in assay [4]; -0.345 in assay [5]; 0.0869 in assay [6]; -0.442 in [7]. Moreover, the composite z-score in assay [8] was -1.3; in [9], 0.173; in assay [10] it was -0.804. For the same compound, the composite Z-score in assay [2] was 0.339 (inactive).

With `C=CCN(C(=O)C(c1cccs1)N(C(=O)/C=C\C(=O)O)c1ccc(CCO)cc1)C(C)(C)C` (stereo not given), the composite z-score is 0.779 and 0.432 in assay [1]; -0.312 and -0.448 in assay [3]; -0.0708 and -0.0924 in assay [4]; 0.663 and 0.867 in assay [5]; 2.45 and 2.51 in [6]; 0.904 and 1.16 in assay [7]. Besides, the composite z-score is -0.847 and -1.43 in assay [8]; -1.74 and -2.91 in assay [9]; -0.941 and -0.744 in [10]. Also, the composite Z-score in assay [2] is -0.374 (inactive) and -0.419 (inactive).

As to `C=CCN(C(=O)C(c1cccs1)N(C(=O)/C=C\C(=O)O)C(C)(C)CO)c1ccc(OC)cc1` (stereo not given), the composite z-score was -0.427 and -0.637 in assay [1]; -0.298 and -0.219 in assay [3]; -0.143 and -0.133 in [4]; 0.937 and 0.938 in [5]; 1.72 and 0.0237 in assay [6]; 0.92 and 1.17 in assay [7]. Also, the composite z-score was -0.294 and -0.786 in assay [8]; -1.74 and -0.727 in [9]; -0.692 and -0.93 in assay [10]. In addition, the composite Z-score in assay [2] was -0.431 (inactive) and -0.215 (inactive).

In the case of `CCOC(=O)NN=C1C[C@@H](O)[C@@H](O)[C@@H]2[C@@H]3C(=O)N(Cc4ccccc4)C(=O)[C@@H]3CC[C@@H]12`, the composite z-score in assay [1] is -0.0904; in [3] it was -0.166; in [4], -0.135; in assay [5], -0.0916; in assay [6], -0.381; in assay [7], 0.0195. Further, the composite z-score in assay [8] came to 0.254; in assay [9], 0.772; in [10] it was 0.42. In assay [2], the composite Z-score was 0.182 (inactive).

Take `CCCC[C@@H]1CN2[C@H](c3ccc(Br)cc3)[C@@H](C)CC[C@H]2C(=O)O1`: the composite z-score in [1] is -0.102 and -0.193; in assay [3], -0.17 and -0.0888; in [4], -0.14 and -0.0316; in assay [5], -0.199 and -0.139; in assay [6], -0.263 and 0.0681; in assay [7], 0.43 and 0.159. Besides, the composite z-score was -0.32 and 0.277 in assay [8]; 0.204 and 0.111 in assay [9]; 0.404 and -0.854 in assay [10]. The composite Z-score in assay [2] is -0.0662 (inactive) and -0.0677 (inactive).

Regarding `COc1ccc(O[C@H]2C=C[C@@H](c3ccccc3)O[C@@H]2COC(=O)CCC(C)=NO[C@H](C)c2cn([C@H](CO)Cc3ccccc3)nn2)cc1`, the composite z-score is 0.683 and 0.0567 in assay [1]; 0.0886 and -0.295 in [3]; -0.318 and -0.0611 in assay [4]; -0.11 and -0.114 in [5]; 0.167 and -0.0458 in [6]; -0.226 and -0.0278 in assay [7]. The composite z-score was 0.492 and -0.005 in [8]; 0.0011 and 0.593 in assay [9]; -0.0163 and -0.0252 in assay [10]. Moreover, the composite Z-score in assay [2] is 0.0335 (inactive) and 0.232 (inactive).

Consider `C[C@@H]1CC[C@H]2C(=O)O[C@H](CN=[N+]=[N-])CN2[C@H]1c1ccc(Br)cc1`, for which the composite z-score in assay [1] is -0.507 and 0.491; in assay [3], -0.125 and -0.197; in assay [4], -0.245 and -0.0569; in assay [5], -0.188 and -0.223; in assay [6] it was -0.0295 and -0.382; in [7] it was 0.268 and -0.329. Besides, the composite z-score in [8] is -0.167 and 0.113; in assay [9], 0.735 and 0.382; in assay [10] it was -0.726 and 0.0516. Further, the composite Z-score in assay [2] is 0.142 (inactive) and 0.753 (inactive).

As for `C=C[C@@H](OC)[C@H](O)c1ccc(OC)c(O)c1`, the composite z-score in assay [1] was 0.346 and 0.226; in assay [3], -0.0044 and -0.521; in assay [4], -0.0212 and -0.163; in [5] it was -0.189 and 0.232; in assay [6] it was -0.0302 and 0.043; in [7], -0.37 and -0.649. The composite z-score in assay [8] was 0.043 and -0.955; in assay [9], 1.11 and -0.52; in assay [10] it was -0.847 and -1.4. Also, the composite Z-score in assay [2] was 0.767 (inactive) and -1.19 (inactive).

`COC(=O)C1=C(C)N(Cc2ccccc2)C2=C3C(=O)N(C)C(=O)[C@@H]3[C@@](O)(C(=O)OC)C(=O)N2[C@@H]1c1ccccc1`: the composite z-score in [1] is 0.0056 and 0.0685; in [3], 0.134 and -0.101; in assay [4], -0.151 and -0.0619; in assay [5] it was 0.422 and -0.123; in assay [6] it was -0.332 and -0.0088; in [7] it was 1.36 and 0.499. The composite z-score was -0.239 and 0.267 in assay [8]; 0.37 and 0.38 in assay [9]; 0.17 and 0.178 in assay [10]. Further, the composite Z-score in assay [2] was 0.204 (inactive) and -0.12 (inactive).

As to `COC(=O)C1=C(C)N(Cc2ccccc2)C2=C(C(C)=O)C[C@@](O)(C(=O)OC)C(=O)N2[C@@H]1c1ccccc1`, the composite z-score is 0.838 and 0.336 in [1]; -0.0895 and 0.0597 in assay [3]; -0.0921 and -0.118 in [4]; 0.84 and 0.766 in [5]; 0.463 and -0.221 in [6]; 0.0922 and -0.421 in assay [7]. Also, the composite z-score in assay [8] is 1.24 and -0.523; in assay [9] it was 0.571 and 0.377; in assay [10] it was -0.0847 and -0.495. In assay [2], the composite Z-score is 0.397 (inactive) and 0.38 (inactive).

With `C[C@@H]1CC[C@@H](C(=O)O)N[C@H]1c1ccc(-c2ccco2)cc1`, the composite z-score in assay [1] is 0.0852; in [3] it was 0.0458; in assay [4] it was -0.16; in assay [5] it was 0.812; in [6] it was 0.01; in assay [7], -0.103. Besides, the figures for the composite z-score in assay [8], in [9] and in assay [10] were 0.108, 1.1 and 0.529, respectively. In [2], the composite Z-score was -0.122 (inactive).

In the case of `CC(C)=NOCc1ccc(-c2cn([C@@H]3COC[C@H]3O)nn2)cc1`, the composite z-score in assay [1] was 0.655; in assay [3] it was -0.0179; in assay [4], -0.131; in [5], -0.132; in assay [6] it was 0.355; in [7] it was -0.116. Further, the values for the composite z-score in assay [8], in assay [9] and in assay [10] were -0.103, 0.329 and 0.0843, respectively. In addition, the composite Z-score in assay [2] is 0.43 (inactive).

For `CO[C@H]1COC(=O)CC=C[C@@H](C)COC(=O)[C@@H](OCc2ccccc2)C=C[C@@H]1C`, the composite z-score was -0.853 in assay [1]; -0.307 in assay [3]; -0.179 in assay [4]; -0.297 in assay [5]; -0.173 in [6]; 0.106 in assay [7]. Further, the values for the composite z-score in assay [8], in assay [9] and in assay [10] were -0.239, 1.23 and -1.64, respectively. In addition, in assay [2], the composite Z-score was 0.528 (inactive).

With `CCCNC(=O)OC[C@H]1O[C@H](CCON=C(C)CCC(=O)OC[C@H]2O[C@H](C#Cc3ccccc3)C=C[C@@H]2Oc2ccc(C)cc2)C=C[C@@H]1Oc1ccc(OC)cc1`, the composite z-score in assay [1] was -0.22; in [3], -0.158; in [4], -0.141; in assay [5], -0.29; in assay [6], -0.324; in assay [7] it was -0.141. Moreover, the composite z-score is -1.22 in [8], -0.288 in assay [9] and 0.154 in assay [10]. Besides, the composite Z-score in assay [2] was 0.212 (inactive).

On to `C=C[C@@H](OC)[C@H](O)c1ccc(O)c(F)c1`, for which the composite z-score in assay [1] was -0.131 and 0.529; in assay [3], -0.502 and -0.544; in assay [4] it was -0.266 and -0.254; in assay [5], 0.881 and -0.182; in assay [6], -0.385 and -0.626; in [7] it was 1.24 and -1.16. Also, the composite z-score in assay [8] is -0.697 and -1.48; in [9], -0.952 and -0.984; in [10], -0.904 and -1.04. Besides, the composite Z-score in assay [2] is 1.31 (inactive) and -0.643 (inactive).

Regarding `C=CCN(C(=O)C1N(c2c(Cl)cccc2CO)C(=O)C2C(C(=O)O)C3C=CC21O3)C(C)(C)C` (stereo not given), the composite z-score in assay [1] was 0.393 and -0.872; in assay [3] it was -0.479 and -0.47; in assay [4], -0.253 and -0.185; in assay [5], 0.791 and -0.713; in assay [6] it was -0.556 and -0.856; in assay [7] it was -0.0145 and -0.779. Besides, the composite z-score in assay [8] was -1.2 and -2.06; in assay [9] it was -2.06 and -2.92; in [10], -1.09 and -0.331. For the same compound, the composite Z-score in [2] was 0.0388 (inactive) and -0.166 (inactive).
